# Data as given in the supplement of paper PMC6555819.
# Legend:
# Experiment in all cases: PBM binding z-score (relative to random genomic background probes); higher = stronger binding; sequences stand for … in GC…GCGATTGACAGCGTAGAATGAAGG
# [1] = system: RARb homodimer (NR concentration 270 nM)
# How it was run: (§1)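 Probes were double-stranded and carried 34-nt variable regions with direct-repeat seeds, single-nucleotide variants, half-site ablations and random human genomic background sequences, printed on custom Agilent 4×180K protein-binding microarrays. Arrays were incubated 1 h with ligand-free nuclear receptor dimers in PBS pH 7.4, 2% milk, 0.02% Triton X-100, 1 mM DTT, 0.2 mg/mL BSA and 0.4 mg/ml salmon testes DNA. Antibodies against each partner (one per run) detected binding, and scanned fluorescence was regression-normalized. Binding z-scores use the random background probes as reference.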
# [2] = system: RARg:RXRa (NR concentration 270 nM, RXRa partner concentration 90 nM)
# How it was run: as §1
# [3] = system: RARg homodimer (NR concentration 270 nM)
# How it was run: as §1
# [4] = system: RXRa DBDmut IVT, anti-RXR (DBD mutation: RXRa K156A/R161A, NR concentration 90 nM)
# How it was run: as §1
# [5] = system: RXRa homodimer (NR concentration 180 nM)
# How it was run: as §1
# [6] = system: THRa:RXRa (NR concentration 90 nM, RXRa partner concentration 90 nM)
# How it was run: as §1
# [7] = system: THRa homodimer (NR concentration 90 nM)
# How it was run: as §1
# [8] = system: VDR:RXRa (NR concentration 270 nM, RXRa partner concentration 90 nM)
# How it was run: as §1
# [9] = system: VDR homodimer (NR concentration 270 nM)
# How it was run: as §1
Sequence,PBM binding z-score [1],PBM binding z-score [2],PBM binding z-score [3],PBM binding z-score [4],PBM binding z-score [5],PBM binding z-score [6],PBM binding z-score [7],PBM binding z-score [8],PBM binding z-score [9]
CCTAGTTGGTCAAGATCACACACGCTATAGGTAC,0.785,0.893,1.22,0.493,0.581,0.0913,0.528,0.862,0.699
AGTCAAAGTTCAGCTAGGTAACGTAAGATATGCT,3.28,4.23,5.17,3.2,2.96,2.46,0.0376,3.03,2.26
TAACCAAGGTGAAAGGTCGTTGATGCACGCCTTG,2.82,4.47,2.52,0.794,6.28,3.33,0.878,3.38,1.5
TCTATTAGTTGAAGGGCAACCGGCGAGTCCGTTT,1.33,0.436,0.37,1.69,0.567,0.217,0.172,0.946,0.963
GCTATTAGTTGAAAAGGCAACCGAATGATTCTCG,-0.358,0.0252,0.283,0.693,0.0743,-0.197,-0.317,-0.31,0.154
ATCTCTAGGTAACAAGTTCCGTGAAAGAGAGGAC,0.549,0.357,0.586,-0.202,0.164,0.983,0.899,0.0818,0.475
AGTCAAAGTTCACTAGGTAACGGAAGATTCAGCT,3.81,5.03,5.67,4.26,3.89,2.04,0.215,3.97,3.71
CTAACAAGGTGAACAAGGTCGTTGATTACTATTC,1.94,1.79,1.76,1.6,1.84,3.24,1.84,6.27,2.19
ACATACAGGTGAGTGAAGGTAACTCAGCTGGACG,0.773,1.2,0.903,0.0119,0.795,2.21,-0.215,0.0169,0.00472
CCTACTGGGCCATTCAAAGGTCATTGATCATATG,4.5,4.85,3.67,0.609,4.61,3.25,0.994,3.96,2.4
TGATATAGGTAAATGCTAGGTGAAAGTCCGATCT,0.551,0.276,0.33,-0.331,0.453,1.18,0.59,0.142,-0.0449
GGTAGTTGGTCAGTAAAAGGTCACACACCGGTCG,5.4,5.49,4.84,-0.0829,5.45,3.72,2.3,4.11,2.2
CAAACTAGGTCACCGGAAGGGCAAAGTCCGCATG,4.57,6.48,5.56,1.21,3.68,3.42,1.7,3.81,1.33
